# “And” between values parts separate entries of the source, which are not always exact repeats. Identical values can stand only once. Inconclusive results are not listed. A number with no mark means an inactive call. The source made the active and inactive calls. The call rests on the fitted dose curve; in most records, active means well fitted curve in the direction sought with a large enough effect; inconclusive means small, poorly fitted or top-dose-only effect, or another doubt; inactive means no such curve, though single readings can be large; an effect the other way counts as inactive or inconclusive.
# How the values were obtained:
# [1] = Viability qHTS for spleen associated tyrosine kinase inhibitor (SYKi) drug resistant MV4-11 cells (AID 1963824); further: nearly all actives have a fitted effect of over 35% in size; further: potency means the concentration at half of the fitted maximal effect
# How it was run: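 CellTiter-Glo luminescence, read 10 min after reagent addition, reports viability after a 72 hr compound exposure. Cells are an MV4-11 line made resistant to SYK inhibition, seeded at 500 per well onto compound-containing plates.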
# [2] = Quantitative highthroughput screen to assess conditional lethalithy of NOMO1 cells grown in RPMI1640 with untreated serum (RPMI+s) (AID 1963876); further: nearly all actives have a fitted effect of over 35% in size; further: potency means the concentration at half of the fitted maximal effect;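 on Viability: 100% = DMSO wells and 0% = empty wells without cells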
# How it was run: (§1)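 Each medium arm—HPLM with 10% dialyzed FBS, or RPMI1640 with 5 mM glucose and 10% untreated or dialyzed FBS—was screened against an 11-point, 3-fold compound titration for 48 h at 37 °C, with CellTiter-Glo luminescence as endpoint.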
# [3] = Quantitative highthroughput screen to assess conditional lethalithy of P12 Ichikawa cells grown in RPMI1640 with dialyzed fetal bovine serum (RPMI+ds) (AID 1963880); details: Potency: P12-Ichikawa viability; further: nearly all actives have a fitted effect of over 35% in size; further: potency means the concentration at half of the fitted maximal effect;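 on Viability: 100% = DMSO wells and 0% = empty wells on each plate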
# How it was run: as §1
# [4] = Quantitative highthroughput screen to assess conditional lethalithy of P12 Ichikawa cells grown in RPMI1640 with untreated serum (RPMI+s) (AID 1963881); details: Potency: viability; further: nearly all actives have a fitted effect of over 35% in size; further: potency means the concentration at half of the fitted maximal effect;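 on Viability: series mostly up to about 46 µM; 100% = DMSO wells and 0% = empty wells without cells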
# How it was run: as §1
# [5] = Quantitative highthroughput screen to assess conditional lethalithy of SEM cells grown in Human Plasma-Like Medium with dialyzed fetal bovine serum (HPLM+ds) (AID 1963882); further: nearly all actives have a fitted effect of over 35% in size; further: potency means the concentration at half of the fitted maximal effect; on Viability: series mostly up to about 46 µM
# How it was run: as §1
# [6] = Quantitative highthroughput screen to assess conditional lethalithy of SEM cells grown in RPMI1640 with unreated serum (RPMI+s) (AID 1963883)
# How it was run: as §1
# [7] = Cellular viability qHTS for adrenocortical cancer (ACC) cell line SW-13 (AID 1963989); details: SW-13 ACC cells viability, CellTiter-Glo, 48 h; activity (max response): active compounds read low; further: nearly all actives have a fitted effect of over 65% in size; further: potency means the concentration at half of the fitted maximal effect;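 on activity (max response): cells grown in serum-free medium with ITS supplement; on the % scale 0 is the no-effect control and ±100 the full control effect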
# How it was run: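 48 h treatment, SW-13 in ITS/DMEM serum-free; doses up to 46 uM; readout CellTiter-Glo luminescence; curve fit four-parameter logistic.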
# [8] = Cellular viability qHTS for adrenocortical cancer (ACC) cell line NCI-H295R (AID 1963990); further: nearly all actives have a fitted effect of over 60% in size; further: potency means the concentration at half of the fitted maximal effect
# How it was run: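 Compound titrations (up to 46 uM final) are applied to NCI-H295R cultures for 48 h at 37C. Viable cell number is estimated by CellTiter-Glo signal, normalised to DMSO and doxorubicin controls.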
# [9] = Quantitative highthroughput screen to assess conditional lethalithy of NOMO1 cells grown in RPMI1640 with dialyzed fetal bovine serum (RPMI+ds) (AID 1963877); further: nearly all actives have a fitted effect of over 30% in size; further: potency means the concentration at half of the fitted maximal effect;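 on Viability: series mostly up to about 46 µM; 100% = DMSO control wells and 0% = empty wells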
# How it was run: as §1
# [10] = Quantitative highthroughput screen to assess conditional lethalithy of P12 Ichikawa cells grown in Human Plasma-Like Medium with dialyzed fetal bovine serum (HPLM+ds) (AID 1963879); details: Potency: viability; further: nearly all actives have a fitted effect of over 35% in size; further: potency means the concentration at half of the fitted maximal effect; on Viability: series mostly up to about 46 µM
# How it was run: as §1
# [11] = Quantitative highthroughput screen to assess conditional lethalithy of NOMO1 cells grown in Human Plasma-Like Medium with dialyzed fetal bovine serum (HPLM+ds) (AID 1963878); further: nearly all actives have a fitted effect of over 35% in size; further: potency means the concentration at half of the fitted maximal effect;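 on Viability: 100% = DMSO wells and 0% = empty wells on each plate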
# How it was run: as §1
compound,measurement,setting,value
CC1=CC2(O)/C=C/C(C)(O)C(O)C(O)/C=C/C(=O)OC23C(=O)NC(CC(C)C)C3C1C (stereo not drawn),Potency,[1],inactive
CCc1c(C(=O)C(N)=O)c2c(OCC(=O)O)cccc2n1Cc1ccccc1,Potency,[1],inactive
same,Potency,[2],inactive
same,Potency,[3],inactive
same,Potency,[4],inactive
same,Potency,[5],inactive
same,Potency,[6],inactive
same,activity (max response),[7],-1.25%
same,Potency,[8],inactive
Nc1ccc(Sc2ccc(N)cc2)cc1,Potency,[1],43.3 µM (active)
COc1cc2c(cc1O)C1(C)CCC(O)C(C)(C)C1CC2=O (stereo not drawn),Potency,[1],inactive
C/C=C(\C)C(=O)OC1C2C3(C)CCC(OC4CC(OC)C(OC5OC(C)C(O)C(OC)C5O)C(C)O4)CC3CCC23OC32CCC(C(C)=O)C2(C)C1OC(=O)/C(C)=C/C (stereo not drawn),Potency,[1],3.9 µM (active)
CCOC(=O)Nc1ccc(NCc2c(C)cc(C)cc2C)cc1N,Potency,[1],9.2 µM (active)
CCCCCC[C@H]1C(=O)O[C@H](C)[C@H](NC(=O)c2cccc(NC=O)c2O)C(=O)O[C@@H](C)[C@@H]1OC(=O)CC(C)C,Potency,[1],0.105 µM (active)
same,Potency,[9],inactive
same,Potency,[10],1.66 µM (active)
CCN1C[C@]2(OC(=O)c3ccccc3NC(C)=O)CC[C@H](OC)[C@@]34[C@@H]2C[C@@H]([C@@H]13)[C@@]1(O)C[C@H](OC)[C@H]2C[C@@H]4[C@]1(O)[C@H]2OC,Potency,[1],4.11 µM (active)
C=CC(C)(C)c1[nH]c2cccc3c2c1C[C@@H]1[C@@H]3[C@@H](OC(C)=O)[C@H](C)CN1C,Potency,[1],1.01 µM (active)
CC(=O)O[C@H]1CC[C@@]2(CI)C(=CC[C@@H]3[C@@H]2CC[C@]2(C)C(=O)CC[C@@H]32)C1,Potency,[1],20.6 µM (active)
CC(=O)OC[C@]12C[C@H](O)C(C)=C[C@H]1O[C@@H]1[C@H](O)[C@@H](O)[C@@]2(C)[C@]12CO2,Potency,[1],0.805 µM (active)
CN[C@H]1[C@H](O)[C@H](O[C@@H]2[C@@H](O)[C@H](O[C@H]3O[C@H]([C@H](C)O)[C@@H](O)[C@H](O)[C@H]3N)[C@@H](N)C[C@H]2N)OC[C@@]1(C)O,Potency,[1],inactive
C=C1[C@@H](O)[C@]2(O)OC[C@]34C2[C@]2(C)C(C[C@H]3OC(=O)[C@H](O)[C@@]14O)C(C)=CC(=O)[C@H]2O (stereo partly drawn),Potency,[1],3.17 µM (active)
C[C@]12CC[C@@H](O[C@@H]3O[C@H](CO)[C@@H](O)[C@H](O)[C@H]3O)C[C@@]1(O)CCC1C2CC[C@]2(C)[C@@H](C3=CC(=O)OC3)CC[C@]12O (stereo partly drawn),Potency,[1],0.0632 µM (active)
CC(=O)O[C@H]1C[C@]2(O)[C@@H]3CC[C@@H]4C[C@@H](O)CC[C@]4(C)[C@H]3CC[C@]2(C)[C@H]1c1ccc(=O)oc1,Potency,[1],0.0231 µM (active)
CN1C[C@H](CNC(=O)OCc2ccccc2)C[C@@H]2c3cccc4c3c(cn4C)C[C@H]21,Potency,[1],8.41 µM (active)
CC1=CC2/C=C(\C)CCC(O)C3OC(C)(C)OC3CC(=O)OC23C(=O)NC(CC(C)C)C3C1C (stereo not drawn),Potency,[1],12.6 µM (active)
CN(C)[C@@H]1C(=O)C(C(N)=O)=C(O)[C@@]2(O)C(=O)C3=C(O)c4c(O)cccc4[C@@](C)(O)[C@H]3C[C@@H]12,Potency,[1],16.6 µM (active)
same,Potency,[9],inactive
same,Potency,[10],inactive
same,Potency,[4],inactive
same,Potency,[5],inactive
same,activity (max response),[7],15% and 6.24%
same,Potency,[8],inactive
CC(C)C[C@H](CN)CC(=O)O,Potency,[1],inactive
same,Potency,[2],inactive
same,Potency,[9],inactive
same,Potency,[4],inactive
same,activity (max response),[7],8.17%
same,Potency,[8],inactive
CCCCn1cc(C(=O)c2cccc3ccccc23)c2ccccc21,Potency,[1],18.4 µM (active)
COc1cc(OC)c(OC)cc1C=O,Potency,[1],inactive
same,Potency,[2],inactive
same,Potency,[11],inactive
same,Potency,[4],inactive
same,Potency,[5],inactive
same,activity (max response),[7],8.71%
CCC(C)C1NC(=O)C2CCCN2C(=O)C(CC(C)C)OC(=O)CCNC(=O)C(C)N(C)C(=O)C(C(C)C)N(C)C1=O (stereo not drawn),Potency,[1],5.44 µM (active)
Clc1ccccc1C(c1ccccc1)(c1ccccc1)n1cccn1,Potency,[1],16.6 µM (active)
same,Potency,[2],inactive
same,Potency,[4],inactive
same,activity (max response),[7],-15.1%
same,Potency,[8],inactive
C#CC1(O)CCC2C3CCC4=CC(=O)CCC4=C3C=CC21C (stereo not drawn),Potency,[1],18.4 µM (active)
CC1=C(O)C(=O)C=C2C1=CC=C1[C@@]2(C)CC[C@@]2(C)[C@@H]3C[C@](C)(C(=O)O)CC[C@]3(C)CC[C@]12C,Potency,[1],0.468 µM (active)
same,Potency,[2],3.72 µM (active)
same,Potency,[9],2.64 µM (active)
same,Potency,[11],2.96 µM (active)
same,Potency,[3],2.64 µM (active)
same,Potency,[4],2.96 µM (active)
same,Potency,[5],2.64 µM (active)
same,Potency,[7],4.47 µM (active)
same,Potency,[8],6.31 µM (active)
C/C=C(\C)C(=O)O[C@H]1[C@H](OC(C)=O)[C@]2(CO)[C@H](O)[C@H](O)[C@]3(C)C(=CCC4[C@@]5(C)CC[C@H](O[C@@H]6O[C@H](C(=O)O)[C@@H](O)[C@H](O[C@@H]7OC[C@H](O)[C@H](O[C@@H]8OC[C@H](O)[C@H](O)[C@H]8O)[C@H]7O)[C@H]6O[C@@H]6O[C@H](CO)[C@@H](O)[C@H](O)[C@H]6O)C(C)(C)C5CC[C@]43C)[C@@H]2CC1(C)C (stereo partly drawn),"viability, % of control",[1],68.2% [at 9.25 µM]

# From PubChem BioAssay (NCATS)
